Where “and” joins values, the source holds several entries; their conditions need not be identical. Equal values may be shown once. Calls of active or inactive are those of the source.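 How the source made its calls, unless noted: active means compounds whose cell count with miR-34 switched on is under 0.7 times the count with it off; inactive means the rest.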

The nature of assay [1]: liver-stage malaria parasite growth inhibition, primary screen, cell-based, HepG2, luciferase luminescence, HepG2 viability (AID 624349; in the data active means parasite load remaining mostly below about 12%, no sharp cut-off; inactive means mostly above about 10%;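 further: 100% = mean of DMSO negative control wells on the same plate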). Particulars: P. berghei liver stage in HepG2, luciferase luminescence, concentration not given here; parasite load remaining: stronger effect = lower value; viability: measured here: HepG2 viability without parasites.
Assay [2] can be described thus: sensitizers of A549 cells to miR-34 induction, primary screen, imaging, A549 dox-inducible miR-34, nuclei and caspase counts (AID 1347080). Particulars: A549 miR-34 inducible, Hoechst nuclei count, 48 h.
Assay [3] is described as follows: survival rescue of mitochondrial mutant cells in low glucose, primary screen, MELAS cybrids, Rieske KO mouse fibroblasts, CellTiter-Glo (AID 1508586;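 active means mean z-score across replicates of 1.96 or higher in either the MELAS or the Rieske mutant cell line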;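 further: z relative to plate mean and SD of compound and empty wells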). A general note: ATP-based viability assays read luminescence as a measure of living cells.
The nature of assay [4]: hESC survival regulators, cell-based (AID 493140; call rule not given here;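 further: cells exposed to compounds for four days before counting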). Particulars: human embryonic stem cell survival screen; stronger effect = higher value.
A short description of assay [5]: Cy5 fluorescence interference with SSB-bound oligo, artefact control for HCV NS3 helicase inhibitor project, biochemical, NIH Clinical Collection, E. coli SSB (AID 743268; call rule not given here).
Assay [6] deals with Hepatitis C virus NS3 helicase. Put plainly: HCV NS3 helicase inhibitors, primary screen, biochemical, fluorescence polarization, NIH Clinical Collection (AID 743270; call rule not given here). The settings on record: NS3 helicase binding to Cy5-dT15 DNA, stronger effect = higher value, concentration not given here.
In assay [7] the target is Single-stranded DNA-binding protein (Escherichia coli (strain K12)) (UniProt P0AGE0). Put plainly: E. coli SSB displacement from DNA, counter-screen for HCV NS3 helicase inhibitor project, biochemical, fluorescence polarization, NIH Clinical Collection (AID 743271; in the data active means inhibition above about 28%). The settings on record: stronger effect = higher value, concentration not given here. In general terms: Counterscreens check selectivity or assay interference.

The nature of assay [8]: fluorescence interference in NS3h assay format, artefact control for HCV NS3 helicase inhibitor project, biochemical, NIH Clinical Collection (AID 743272; call rule not given here;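 further: HCV NS3 helicase with a Cy5 labelled single stranded DNA probe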). The settings on record: fluorescence interference counterscreen, stronger effect = lower value.
Setting [9] is: stronger effect = lower value, cell number ratio, induced over uninduced.
[10] abbreviates: measured here: relative caspase fold change +Dox/-Dox.
Where [11] appears, read: measured here: total cells with miR-34 induction, stronger effect = lower value.
Where [12] appears, read: measured here: total cells without miR-34 induction.
[13] abbreviates: MELAS cybrid survival, CellTiter-Glo 48 h, stronger effect = higher value.
The mark [14] stands for this setting: Rieske KO mouse fibroblast survival, CellTiter-Glo 72 h.

For the compound `CC(=O)Nc1c(I)c(C(=O)N[C@H]2C(O)O[C@H](CO)[C@@H](O)[C@@H]2O)c(I)c(N(C)C(C)=O)c1I` (stereo not given in full), the parasite load remaining in assay [1] is 113% (inactive). Also, in assay [1], the viability amounted to 109%. In addition, the fold change is 0.901 (inactive) in assay [2] (setting [9]) and 1.22 in assay [2] (setting [10]). Also, the cell count in assay [2] (setting [11]) was 9390; in assay [2] (setting [12]), 10400. Also, the values for the z-score in assay [3] (setting [13]) and in assay [3] (setting [14]) were 0.559 (inactive) and 0.37, respectively.

`COC(=O)Nc1nc2ccc(SC(C)C)cc2[nH]1`: the survival in assay [4] was 0.5 (inactive). In addition, the parasite load remaining in assay [1] was 92.8% (inactive). For the same compound, the viability in assay [1] came out at 74.8%. Further, the fold change in assay [2] (setting [9]) was 0.996 (inactive); in assay [2] (setting [10]) it was 0.586. The cell count in assay [2] (setting [11]) is 1650; in assay [2] (setting [12]), 1660. The figures for the z-score in assay [3] (setting [13]) and in assay [3] (setting [14]) were -2.13 (inactive) and 1.04, respectively.

As to `C=C(NC(=O)C(=C)NC(=O)c1csc(C2=N[C@H]3c4csc(n4)[C@H]4NC(=O)c5csc(n5)[C@H]([C@@](C)(O)[C@@H](C)O)NC(=O)[C@H]5CSC(=N5)/C(=C\C)NC(=O)[C@H]([C@@H](C)O)NC(=O)c5csc(n5)[C@]3(CC2)NC(=O)[C@H](C)NC(=O)C(=C)NC(=O)[C@H](C)NC(=O)[C@H](C(C)CC)N[C@@H]2C=Cc3c([C@H](C)O)cc(nc3[C@H]2O)C(=O)O[C@@H]4C)n1)C(N)=O` (stereo not given in full), the parasite load remaining in assay [1] is 8.38% (inactive). Besides, in assay [1], the viability was found to be 102%. Moreover, the fold change in assay [2] (setting [9]) is 0.85 (inactive); in assay [2] (setting [10]) it was 1.56. The figures for the cell count in assay [2] (setting [11]) and in assay [2] (setting [12]) were 7430 and 8740, respectively. Further, the z-score in assay [3] (setting [13]) was 5.43 (active); in assay [3] (setting [14]), 3.6.

Take `OC(CCN1CCCCC1)(c1ccccc1)C1C[C@@H]2C=C[C@H]1C2` (stereo not given in full): the parasite load remaining in assay [1] was 24.7% (inactive). The viability in assay [1] is 105%. Besides, the figures for the fold change in assay [2] (setting [9]) and in assay [2] (setting [10]) were 0.888 (inactive) and 1.45, respectively. Besides, the cell count in assay [2] (setting [11]) came out at 8210; in assay [2] (setting [12]), 9240. The z-score in assay [3] (setting [13]) was -0.0819 (inactive); in assay [3] (setting [14]), -0.0447.

`O=C(O)C=Cc1ccc(O)c(O)c1`: the survival in assay [4] is 7.75 (inactive). Moreover, the parasite load remaining in assay [1] was 59.8% (inactive). In addition, the viability in assay [1] was 95.6%. For the same compound, the fold change in assay [2] (setting [9]) was 0.886 (inactive) and 0.85 (inactive); in assay [2] (setting [10]) it was 1.16 and 0.929. In addition, the cell count is 9150 and 8100 in assay [2] (setting [11]); 10300 and 9530 in assay [2] (setting [12]). For the same compound, the values for the z-score in assay [3] (setting [13]) and in assay [3] (setting [14]) were -0.35 (inactive) and 0.227, respectively.

For `O=C(O)C(O)C(O)C(O)C(O)C(=O)O` (stereo not given) (tested in a mixture with another compound), the survival in assay [4] is 5.33 (inactive). Also, the parasite load remaining in assay [1] was 114% (inactive). In addition, in assay [1], the viability came to 71.7%. Besides, the fold change in assay [2] (setting [9]) was 0.895 (inactive); in assay [2] (setting [10]), 0.792. Further, the cell count in assay [2] (setting [11]) is 8860; in assay [2] (setting [12]), 9910. The z-score in assay [3] (setting [13]) was -1.4 (inactive); in assay [3] (setting [14]), -0.918.

For `CN(C)C/C=C(\c1ccc(Br)cc1)c1cccnc1`, in assay [1], the parasite load remaining is 45.2% (inactive). The viability in assay [1] was 47.6%. The results for the fold change in assay [2] (setting [9]) and in assay [2] (setting [10]) were 0.924 (inactive) and 0.86, respectively. Moreover, the cell count was determined as 8480 in assay [2] (setting [11]) and 9180 in assay [2] (setting [12]). Moreover, the z-score was 0.27 (inactive) in assay [3] (setting [13]) and 0.193 in assay [3] (setting [14]).

For the compound `O=C1Cc2c([nH]c3ccc(Br)cc23)-c2ncccc2N1`, in assay [1], the parasite load remaining was 39% (inactive). Further, in assay [1], the viability stood at 165%. Besides, the fold change in assay [2] (setting [9]) is 0.879 (inactive); in assay [2] (setting [10]) it was 0.672. For the same compound, the cell count in assay [2] (setting [11]) is 2970; in assay [2] (setting [12]) it was 3380. Also, the z-score in assay [3] (setting [13]) was 1.05 (inactive); in assay [3] (setting [14]), -2.27.

Regarding `CCSc1ccc2c(c1)N(CCCN1CCN(C)CC1)c1ccccc1S2`, the survival in assay [4] is 1.5 (inactive). Also, the parasite load remaining in assay [1] was 77.3% (inactive). For the same compound, the viability in assay [1] was determined as 70.9%. Further, the fold change in assay [2] (setting [9]) was 0.933 (inactive); in assay [2] (setting [10]), 0.655. Besides, the cell count in assay [2] (setting [11]) turned out to be 7330; in assay [2] (setting [12]), 7860. In addition, the values for the z-score in assay [3] (setting [13]) and in assay [3] (setting [14]) were -1.53 (inactive) and 0.455, respectively.

Turning to `CNC(=O)c1c(I)c(C(=O)NCC(=O)Nc2c(I)c(C(=O)O)c(I)c(C(=O)NCCO)c2I)c(I)c(N(C)C(C)=O)c1I`, the survival in assay [4] is 10.4 (inactive). The parasite load remaining in assay [1] is 91.6% (inactive). Moreover, in assay [1], the viability is 71.7%. Further, the fold change is 0.94 (inactive) in assay [2] (setting [9]) and 0.7 in assay [2] (setting [10]). For the same compound, the values for the cell count in assay [2] (setting [11]) and in assay [2] (setting [12]) were 9020 and 9600, respectively. Moreover, the values for the z-score in assay [3] (setting [13]) and in assay [3] (setting [14]) were -0.247 (inactive) and 0.501, respectively.

As for `CO[C@@]1(NC(=O)[C@H](C(=O)O)c2ccc(O)cc2)C(=O)N2C(C(=O)O)=C(CSc3nnnn3C)CO[C@@H]21`, in assay [1], the parasite load remaining is 81.8% (inactive). Besides, the viability in assay [1] was determined as 98.4%. Besides, the values for the fold change in assay [2] (setting [9]) and in assay [2] (setting [10]) were 0.861 (inactive) and 1.17, respectively. The cell count was determined as 8980 in assay [2] (setting [11]) and 10400 in assay [2] (setting [12]). For the same compound, the z-score in assay [3] (setting [13]) was 0.452 (inactive); in assay [3] (setting [14]), -0.352.

`COc1ccc2cc([C@@H](C)C(=O)O)ccc2c1`: the survival in assay [4] is 10.1 (inactive). Moreover, the parasite load remaining in assay [1] was 124% (inactive) and 104% (inactive). Also, the viability in assay [1] was 101% and 92.4%. In addition, the fluorescence ratio in assay [5] and in assay [8] was 0.94 (inactive) throughout. Further, the figures for the inhibition in assay [6] and in assay [7] were 0.66% (inactive) and 8.27% (inactive), respectively. In addition, the fold change in assay [2] (setting [9]) is 0.747 (inactive); in assay [2] (setting [10]), 1.43. Besides, the cell count in assay [2] (setting [11]) was 6320; in assay [2] (setting [12]) it was 8450. In addition, the values for the z-score in assay [3] (setting [13]) and in assay [3] (setting [14]) were -0.0303 (inactive) and -0.487, respectively.

As for `NC[C@@H]1O[C@H](O[C@H]2[C@@H](O)[C@H](O[C@@H]3[C@@H](O)[C@H](N)C[C@H](N)[C@H]3OC3O[C@H](CO)[C@@H](O)[C@H](O)[C@H]3N)O[C@@H]2CO)[C@H](N)[C@@H](O)[C@@H]1O` (stereo not given in full), in assay [1], the parasite load remaining was 69.5% (inactive). The viability in assay [1] was determined as 103%. Besides, the figures for the fold change in assay [2] (setting [9]) and in assay [2] (setting [10]) were 0.833 (inactive) and 1.19, respectively. For the same compound, the cell count in assay [2] (setting [11]) is 8720; in assay [2] (setting [12]), 10500. Further, the z-score is 0.673 (inactive) in assay [3] (setting [13]) and -0.125 in assay [3] (setting [14]).

`Cc1onc(-c2c(F)cccc2Cl)c1C(=O)N[C@@H]1C(=O)N2C(C(=O)O)C(C)(C)S[C@H]12` (stereo not given in full): the survival in assay [4] is 15.2 (inactive). Moreover, the parasite load remaining in assay [1] is 131% (inactive). Moreover, the viability in assay [1] was found to be 74.7%. For the same compound, the fold change in assay [2] (setting [9]) was 0.98 (inactive); in assay [2] (setting [10]) it was 0.516. The cell count in assay [2] (setting [11]) worked out at 9050; in assay [2] (setting [12]), 9240. In addition, the z-score in assay [3] (setting [13]) is 0.325 (inactive); in assay [3] (setting [14]), 0.193.

Take `CC1(C)S[C@@H]2[C@H](NC(=O)COc3ccccc3)C(=O)N2C1C(=O)O` (stereo not given in full) (tested in a mixture with another compound): the survival in assay [4] is 4 (inactive). Moreover, in assay [1], the parasite load remaining was 98.8% (inactive). Further, the viability in assay [1] came out at 75.5%. Further, the fold change was 0.957 (inactive) in assay [2] (setting [9]) and 0.818 in assay [2] (setting [10]). Besides, the cell count was 9020 in assay [2] (setting [11]) and 9430 in assay [2] (setting [12]). Besides, the values for the z-score in assay [3] (setting [13]) and in assay [3] (setting [14]) were -0.168 (inactive) and -0.00269, respectively.

Turning to `CC(=O)O[C@H]1C[C@@]2(C)[C@@H](C[C@@H](O)[C@H]3[C@@]4(C)CC[C@@H](O)[C@@H](C)C4CC[C@@]32C)/C1=C(\CCC=C(C)C)C(=O)O` (stereo not given in full), the parasite load remaining in assay [1] is 147% (inactive). Moreover, in assay [1], the viability was determined as 140%. Moreover, the fold change in assay [2] (setting [9]) is 0.911 (inactive); in assay [2] (setting [10]), 1.1. Moreover, the cell count in assay [2] (setting [11]) was 8570; in assay [2] (setting [12]), 9410. Moreover, the z-score in assay [3] (setting [13]) was -3.27 (inactive); in assay [3] (setting [14]) it was -2.48.

By viability is commonly meant a read-out of living cells in per cent, often relative to untreated cells. The term inhibition denotes the change of the read-out against control, counted positive when it falls.

The record behind these values is PubChem BioAssay.
